{"source": "PubChem BioAssay AID624117", "about": "(National Center for Advancing Translational Sciences (NCATS), 2012)", "note": "Results filed as inconclusive are left out. Unmarked numbers belong to inactive results. Calls come from the whole dose curve; as a rule, active = well fitted curve in the direction sought with a large enough effect; inconclusive = small, poorly fitted or top-dose-only effect, or another doubt; inactive = no such curve, though single readings can be large or run the other way.", "data": [{"experiment": "qHTS Assay for Rab9 Promoter Activators: Hit Validation Using Renilla Luciferase Read-Out; note: % of control where 0% means no effect", "settings": "Huh7 NPC1 promoter Renilla luciferase reporter, 24 h; series mostly up to 76.9 µM; activation (negative = inhibition): at the top concentration", "outline": "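Huh7 cells stably carrying NPC promoter-luciferase, 1,500 cells/well, exposed to compound for 24 h at 37 deg C. Luminescence read 10 min after […] addition; validation of firefly-read primary hits.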", "units": {"activation (negative = inhibition)": "%"}, "values": [{"smiles": "COc1ccc(/C=C\\C(=O)c2c(O)ccc3c(C)cc(=O)oc23)cc1OC", "activation (negative = inhibition)": -59.8}, {"smiles": "O=C(c1cccc(Oc2ccc([N+](=O)[O-])cc2)c1)N1CCOCC1", "activation (negative = inhibition)": -8.02}, {"smiles": "COc1ccc(C(c2nnnn2CCc2ccccc2)N2CCN(C3CCCC3)CC2)cc1", "note": "(centres undefined)", "activation (negative = inhibition)": 0.128}, {"smiles": "Cn1c(CCN2CCN(c3ccccc3)CC2)nc2cc(NC(=O)c3ccco3)ccc21", "activation (negative = inhibition)": 11}, {"smiles": "COc1ccc(-c2cc(C(=O)Nc3ccccc3F)on2)cc1", "activation (negative = inhibition)": 1.74}, {"smiles": "O=C(C1COc2ccccc2O1)N1CCN(S(=O)(=O)c2ccccc2)CC1", "note": "(centres undefined)", "activation (negative = inhibition)": 5.12}, {"smiles": "O=C(N/N=C/c1ccc(-c2ccc(Br)cc2)o1)c1ccc2c(c1)OCO2", "activation (negative = inhibition)": -12.6}, {"smiles": "CCOCC(=O)Nc1c(C(=O)Nc2ccc3c(c2)OCCO3)oc2ccccc12", "activation (negative = inhibition)": -20.3}, {"smiles": "Cc1ccc(C(=O)NC2CCN(CC(=O)Nc3c(C)cc(C)cc3C)CC2)cc1", "activation (negative = inhibition)": -2.1}, {"smiles": "O=C(CCNC(=O)c1ccc(Br)o1)NCc1ccc(Cl)cc1", "activation (negative = inhibition)": -2.1}, {"smiles": "CC(C)(C)NC(=S)NNC(=O)c1ccc2ncccc2c1", "activation (negative = inhibition)": -57.9}, {"smiles": "COc1ccc(C(=O)OCC(=O)N2CCCC2=O)c(OC)c1", "activation (negative = inhibition)": 14.1}, {"smiles": "Brc1ccccc1-c1nnc(CSc2nnc3sc4ccccc4n23)o1", "activation (negative = inhibition)": -3.13}, {"smiles": "O=C(NCCc1c[nH]c2ccccc12)C(=O)NCC(c1ccco1)N1CCN(c2ccccc2F)CC1", "note": "(centres undefined)", "activation (negative = inhibition)": -40.5}, {"smiles": "Cc1ccc(N(O)C(=O)NCCCCNC(=O)N(O)c2ccc(C)cc2)cc1", "activation (negative = inhibition)": 1.58}, {"smiles": "CC(C)C(NC(=O)c1ccc([N+](=O)[O-])cc1Cl)C(=O)N1CCCC1", "note": "(centres undefined)", "activation (negative = inhibition)": 1.06}, {"smiles": "O=C(CCCN1C(=O)C(c2ccccc2)Oc2cccnc21)Nc1ccccc1Cl", "note": "(centres undefined)", "activation (negative = inhibition)": 3.99}, {"smiles": "O=C(CSc1nnc(-c2ccccn2)o1)Nc1ccccc1Cl", "activation (negative = inhibition)": -3.21}, {"smiles": "CCOC(=O)c1ccc(-c2nnc(-c3ccc(Cl)cc3Cl)o2)cc1", "activation (negative = inhibition)": -4.69}, {"smiles": "Nc1c(N(CCO)C(=O)/C=C/c2ccco2)c(=O)[nH]c(=O)n1Cc1ccccc1", "activation (negative = inhibition)": -0.0645}, {"smiles": "O=CN1CCN(C(=O)c2ccccc2Cl)CC1", "activation (negative = inhibition)": -4.72}, {"smiles": "Cc1ccc(C(=O)c2cncc(Br)c2)cc1", "activation (negative = inhibition)": 7.59}, {"smiles": "CCOC(=O)c1csc(COc2ccc(OC)cc2)n1", "activation (negative = inhibition)": -4.37}, {"smiles": "COC(=O)c1ccccc1S(=O)(=O)NNC(=O)Nc1ccccc1", "activation (negative = inhibition)": -4.79}, {"smiles": "Cc1nn(CCCC(=O)NCc2ccc(F)cc2)c(C)c1[N+](=O)[O-]", "activation (negative = inhibition)": -2.28}, {"smiles": "CCOc1cc(C2C(C#N)=C(N)Oc3n[nH]c(C)c32)ccc1OCCN1CCOCC1", "note": "(centres undefined)", "activation (negative = inhibition)": 13.1}, {"smiles": "COc1ccc(NC(=S)NNC(=O)c2cccs2)cc1", "activation (negative = inhibition)": 10.2}, {"smiles": "CC(C)(C)C(=O)NC(=S)Nc1ccccc1F", "activation (negative = inhibition)": 22.6}, {"smiles": "CCCN(CCC)CCCNC(=O)c1cc2cc3ccc(Cl)cc3nc2o1", "activation (negative = inhibition)": -30.2}, {"smiles": "COCC1CCN(C(=O)c2ccc3oc(Cc4ccccc4)nc3c2)C1", "note": "(centres undefined)", "activation (negative = inhibition)": 3.34}, {"smiles": "CCCOC(=O)Cn1cnc2scc(-c3ccc(OC)cc3)c2c1=O", "activation (negative = inhibition)": -4.52}, {"smiles": "O=C(NCC1CCCO1)C(c1ccc(F)cc1)N(Cc1ccc2c(c1)OCO2)C(=O)c1ccc(CN2CCOCC2)o1", "note": "(centres undefined)", "activation (negative = inhibition)": -4.06}, {"smiles": "COc1cccc(CNC(=O)CN(c2cc(C)cc(C)c2)S(=O)(=O)c2c(C)noc2C)c1", "activation (negative = inhibition)": 26.9}, {"smiles": "O=C(NC1CCCC1)C(c1ccc(F)cc1)N(C(=O)c1csnn1)c1ccccc1", "note": "(centres undefined)", "activation (negative = inhibition)": -3.01}, {"smiles": "CC1CCCN(C(=S)Nc2ccc(Nc3ccccc3)cc2)C1", "note": "(centres undefined)", "activation (negative = inhibition)": 11.8}, {"smiles": "CC(=O)Nc1ccc(-c2csc(Nc3ncccn3)n2)cc1", "activation (negative = inhibition)": -9.77}, {"smiles": "O=C(CSc1nccn1Cc1ccco1)Nc1ccccc1F", "activation (negative = inhibition)": 10.3}, {"smiles": "Cc1ccc(C(=O)c2cn[nH]c2-c2ccccc2O)cc1", "activation (negative = inhibition)": -8.79}, {"smiles": "CNC(=O)Cn1nc(C)c2ccccc2c1=O", "activation (negative = inhibition)": -4.32}]}]}
